Results published in ChEMBL document CHEMBL4296182, “CO-ADD screening of NIH NCI Diversity Set V”.
For part of these data: Results with a measured potency or affinity are listed apart.

Columns and labels:
[1] = test system: Staphylococcus aureus; assay: Antibacterial activity against Staphylococcus aureus MRSA ATCC 43300 (CO-ADD:GP_020); MIC in CAMBH media using NBS plates, by Resazurin F(560/590); type: functional; conditions: Concentration 20 uM, ASSAY_TEST Inhibition of Bacterial Growth, detection method Resazurin, Fluorescence (ex560/em590), MEDIA CAMHB, plate type 384well, CORNING #3640, time 18 hr
[2] = test system: Acinetobacter baumannii; assay: Antibacterial activity against Acinetobacter baumannii ATCC 19606 (CO-ADD:GN_034); MIC in CAMBH media using NBS plates, by Resazurin F(560/590); type: functional; conditions: Concentration 20 uM, ASSAY_TEST Inhibition of Bacterial Growth, detection method Resazurin, Fluorescence (ex560/em590), MEDIA CAMHB, plate type 384well, CORNING #3640, time 18 hr
[3] = test system: Escherichia coli; assay: Antibacterial activity against Escherichia coli ATCC 25922 (CO-ADD:GN_001); MIC in CAMBH media using NBS plates, by Resazurin F(560/590); type: functional; conditions: Concentration 20 uM, ASSAY_TEST Inhibition of Bacterial Growth, detection method Resazurin, Fluorescence (ex560/em590), MEDIA CAMHB, plate type 384well, CORNING #3640, time 18 hr
[4] = test system: Klebsiella pneumoniae; conditions: Concentration 20 uM; ASSAY_TEST Inhibition of Bacterial Growth; detection method Absorption (OD600); MEDIA CAMHB; plate type 384well; NBS; CORNING #3640; time 18 hr
[5] = test system: Candida albicans; conditions: 20 µM
[6] = test system: Cryptococcus neoformans; conditions: Concentration 20 uM; ASSAY_TEST Inhibition of Fungal Growth; detection method Resazurin; Absorption (OD600-OD570); plate type 384well; NBS; CORNING #3640

Row | Structure (SMILES) | Inhibition [1] [%] | Inhibition [2] [%] | Inhibition [3] [%] | Inhibition [4] [%] | Inhibition [5] [%] | Inhibition [6] [%]
1 | Nc1cc([N+](=O)[O-])ccc1N1C(=O)CCCC1=O | 5.36 | 15.02 | -8.9 | 10.57 | 7.24 | -9.22
2 | COc1cc(/N=N/c2ccccc2C(=O)O)ccc1O | 46.16 | -0.55 | 0.38 | 12.27 | -1.22 | 3.74
3 | CCOC(=O)c1nc(SC)n(C)c1C(=O)OCC | 10.21 | -12.95 | 18.32 | 2.22 | 0.39 | -13.08
4 | O=C(Nc1cc(-c2ccccc2)[nH]n1)c1ccc(Cl)cc1 | 11.18 | -15.73 | 6.31 | 6.21 | 8.34 | -8.44
5 | C=CCN=C(NC#N)SC | -6.06 | -0.66 | -1.07 | 5.62 | -0.02 | 0.87
6 | O=C(c1ccccc1)C1N=NCC1c1ccc(Cl)cc1 (centres undefined) | 21.05 | 1.64 | 18.84 | 8.27 | 8.01 | -11.46
7 | O=[N+]([O-])c1nc[nH]c1/C=C\c1ccccc1 | 6.19 | -12.82 | 5.35 | 8.67 | 3.47 | 10.56
8 | Cc1ccc2c(c1)sc1nncn12 | 15.32 | -15.79 | 12.68 | 5.69 | -0.75 | -11.46
9 | Cc1nc(NC(=N)N(C)C)nc(O)c1C | 4.99 | -6.08 | 5.79 | 6.63 | 0.54 | -10.51
10 | C(=C\c1ccccn1)/c1ccccn1 | -7.74 | -5.17 | -19.26 | 9.47 | 4.3 | 26.47
11 | CC1CC=C(O)C12OCC(C)(C)CO2 (centres undefined) | 3.19 | -6.5 | 5.59 | 14.38 | 0.02 | -5.4
12 | Nc1ccccc1-n1nc2ccc3ccccc3c2n1 | -2.24 | -24.16 | 7.22 | 6.99 | 3.16 | -10.55
13 | O=C(O)c1ccc(OCCOc2ccccc2)cc1 | -1.13 | -7.25 | 7.53 | 15.54 | 7.45 | -11.92
14 | N#CC1=C(Nc2ccccc2Cl)SC(c2ccncc2)NC1=O (centres undefined) | -1.66 | 6.04 | -3.11 | 12.56 | 4.49 | -0.15
15 | O=C1c2cccc(Sc3ccccc3)c2C(=O)c2c(Sc3ccccc3)cccc21 | 13.79 | -8.62 | 22.23 | 3.23 | 0.05 | -7.69
16 | OCCN1CCSC1=S | 15.14 | -9.39 | 8.07 | 16.39 | 1.12 | -6.82
17 | C#CC(C)OCC1CNC(=S)O1 (centres undefined) | 8.34 | 0.13 | 10.24 | 3.71 | 4.06 | 15.9
18 | Nc1nc(Cl)cc(Nc2ccccc2Cl)n1 | 12.37 | 13.94 | -7.98 | 12.81 | 7.79 | 1.11
19 | O=C(Cn1nnc(N2CCCCC2)n1)N/N=C/c1ccccc1O | 17.81 | 3.41 | 7.77 | 2.1 | -0.19 | -9.12
